Assay results taken from PubChem BioAssay AID1012 (Sanford-Burnham Center for Chemical Genomics, 2008).
The campaign covered roughly 200,000 compounds. About 520 (0.26%) were called active.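 Rule for the calls: active = tissue-nonspecific alkaline phosphatase inhibition above about 50% at 20 µM in the single-dose screen (limit read from the data); inactive = the rest.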 The list comes from a sample in which actives are over-represented; it also holds similar structures and randomly drawn compounds.

What follows are molecules tested against Alkaline phosphatase, tissue-nonspecific isozyme (Homo sapiens) (UniProt P05186) (assay: blockers of alkaline phosphatase TNAP activity – biochemical, luminescent, no phosphate acceptor, uHTS, primary screen (AID 1012;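 note: 0% = DMSO negative control and 100% = EDTA positive control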)). Conditions: purified TNAP, CDP-star luminescence, 30 min; at 20 µM; stronger effect = higher value.
Alkaline phosphatase, tissue-nonspecific isozyme (Homo sapiens), sequence (P05186 whole entry, looked up): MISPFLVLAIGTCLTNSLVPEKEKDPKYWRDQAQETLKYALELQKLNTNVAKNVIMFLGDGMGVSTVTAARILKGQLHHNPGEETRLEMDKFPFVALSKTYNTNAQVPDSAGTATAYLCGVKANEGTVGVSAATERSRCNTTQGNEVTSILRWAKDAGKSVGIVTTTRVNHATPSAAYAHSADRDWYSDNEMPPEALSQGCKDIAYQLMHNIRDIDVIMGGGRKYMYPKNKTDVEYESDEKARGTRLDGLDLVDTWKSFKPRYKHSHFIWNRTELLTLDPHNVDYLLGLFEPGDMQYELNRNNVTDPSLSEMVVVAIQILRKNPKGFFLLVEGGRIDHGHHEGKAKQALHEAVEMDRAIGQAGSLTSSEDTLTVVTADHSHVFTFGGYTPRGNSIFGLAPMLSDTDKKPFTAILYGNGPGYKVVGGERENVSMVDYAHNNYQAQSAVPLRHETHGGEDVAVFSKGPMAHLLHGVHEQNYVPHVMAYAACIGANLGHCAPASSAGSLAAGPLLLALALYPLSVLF

inhibition, inactive:
c1ccc2c(NC3C4CC5CC(C4)CC3C5)nc(N3CCOCC3)nc2c1 (centres undefined) -15.9%, CN(CCc1cn[nH]c1)C(=O)CC1C(=O)NCCN1Cc1cccc(Oc2ccccc2)c1 (centres undefined) -9.2%, CNc1ccc(SC#N)cc1 -10.5%, CC(C)(C)OC(=O)N1CCC(NC(=O)c2[nH]cnc2C(=O)N[C@@H](Cc2ccccc2)C(=O)OCc2ccccc2)CC1 -3.5%, CCOCCCN(C(=O)Cn1nnc(-c2ccc(OC)c(OC)c2)n1)C(CC)C(=O)NC1CCCC1 (centres undefined) -11.1%, O=C(Nc1ccc(N2CCOCC2)cc1)c1ccc(-c2ccccc2[N+](=O)[O-])o1 8.7%, CN(C)C(=O)c1nc2ccc(Cl)cn2c1CN1CCN(c2ncccn2)CC1 -12.2%, Cc1ccccc1CC1(CO)CCCN(C(=O)c2cc(-c3ccccc3)no2)C1 (centres undefined) -4.5%, COc1ccc(/C=C2\SC(=N)N(c3ccc(F)cc3)C2=O)cc1 -8%, COc1ccc(N2CCN(c3ccc([N+](=O)[O-])nc3)CC2)cc1 -7.2%, CN(Cc1cc2cc(F)ccc2[nH]1)Cc1nc(-c2cnccn2)no1 -8.7%, COc1ccc(NS(=O)(=O)c2cc(NC(=O)/C=C/c3cc(OC)c(OC)c(OC)c3)ccc2N2CCCCC2)cc1 -3.9%, Cc1ccc(/C=N\n2c(-c3ccccc3)n[nH]c2=S)s1 29%, CC(=O)c1ccc(NC(=O)CSC(=S)N2CCCC2)cc1 -5.7%, CCC(C(=O)Nc1ccc2c(c1)OCCO2)c1ccccc1 (centres undefined) -22.2%, CCN1CCN(c2ccc(NC(=O)c3cnccn3)cc2)CC1 -10.4%, Cc1cc(C)c(C#N)c(SCC(=O)NN2CC(=O)N(c3ccccc3F)CC2=O)n1 -6.4%, O=C1CSC(c2ccccc2)N1c1nc(-c2ccc(Cl)cc2Cl)cs1 (centres undefined) -10%, CC1=NN(c2ccccc2)C(=O)C1C(=O)c1ccc([N+](=O)[O-])cc1 (centres undefined) -4.4%, COc1ccc(N2C(=O)CC(Nc3ccc(F)cc3)C2=O)c([N+](=O)[O-])c1 (centres undefined) -5.2%, CC(C)CCC(C)NC(=O)c1ccc2nccnc2c1 (centres undefined) -12.5%, CCOc1ccc(/C=N/OCC(=O)NCc2cccs2)cc1 2.3%, Cc1cc(C(=O)COc2ccccc2[N+](=O)[O-])c(C)n1-c1cccc(S(=O)(=O)N2CCOCC2)c1 -9.7%, c1nnc2c3c4c(sc3ncn12)CCC4 -10.6%, CC(=O)c1cnc(-c2ccccc2)s1 -4%, COc1ccccc1Oc1nc(-c2cccnc2)nc2ccccc12 -4.1%, CCC(C)NC(=O)CSC1=Nc2ccccc2C2=NC(CCC(=O)NCc3ccco3)C(=O)N12 (centres undefined) -11%, COCCNC(=O)NC(=O)COC(=O)C1(c2ccc(Cl)cc2)CC1 -9.9%, NNC(=O)c1ccc(Cl)cc1Cl -3.9%, O=C(CSC1=Nc2ccccc2C2=NC(CC(=O)NCc3ccco3)C(=O)N12)NCc1ccco1 (centres undefined) -27.8%, O=C(O)CCn1c(SCc2cc(=O)n3ccccc3n2)nc2ccsc2c1=O -2.2%, COc1cc2[nH]c(=O)n(Cc3ccc(C(=O)NC4CCN(Cc5ccccc5)CC4)cc3)c(=O)c2cc1OC 1.5%, O=C1COc2ccc(C(=O)COC(=O)C3CC(O)CN3S(=O)(=O)c3ccc(Cl)cc3)cc2N1 (centres undefined) -11.9%, CCCOc1ccccc1-c1nc(SCCC(=O)O)n[nH]1 8.1%, Cc1ccc(C(=O)OC2CCCN(C)C2)cc1 (centres undefined) -10.2%, COC(=O)C1=CN(Cc2ccc(OC)c(OC)c2)C=C(C(=O)OC)C1c1cccs1 -7.4%, COc1ccc(Cc2n[nH]c(=S)n2NC(=O)Nc2ccc(C)cc2)cc1 -16.9%, CC(C)CNC(=S)Nc1ccc(F)cc1 -5.6%, Cn1cccc1/C=C1\SC(=O)N(CC(=O)Nc2ccc(F)cc2)C1=O -0.3%, Cc1ccnc(NC(=O)c2ccc(Cl)c([N+](=O)[O-])c2)c1 -11.1%, CCn1c(SCc2ccccc2)nc2c(c1=O)SCC2 -14%, O=C(Cc1c[nH]c2ccccc12)N/N=C/c1cccc(F)c1 -1%, NS(=O)(=O)c1ccc(NC(=S)NC(=O)c2cccnc2)cc1 -3.6%, CC1CCN(CC(=O)c2c[nH]c3ccccc23)CC1 -9.1%, Cc1ccccc1C(=O)Nc1ccc(N2CCCCCC2)cc1 -10.8%, Cc1ccc(NC(=O)c2sccc2C)cc1[N+](=O)[O-] -4.3%, Cc1[nH][nH]c(=O)c1C(c1ccc2c(c1)OCO2)c1c(C)[nH][nH]c1=O 45.5%, COc1ccc(N2C(=O)C(O)C2c2ccc(C)cc2)cc1 (centres undefined) -8.2%, CN(c1ccccc1)S(=O)(=O)c1ccc(Cl)c(C(=O)OCC(N)=O)c1 -4.4%, Nc1ncnc(Nc2cccc(Cl)c2Cl)n1 -2.3%

inhibition, active:
CC(C)(C)C1CCC(=NNC(=O)c2cc(-c3ccccc3)n[nH]2)CC1 (centres undefined) 62.6%, COc1ccc(-c2[nH]ncc2CN(C)Cc2cccnc2)c(F)c1 64.9%, Cc1n[nH]c(C)c1S(=O)(=O)N1CCCC(C(=O)NCC2COc3ccccc3O2)C1 (centres undefined) 51.6%, COc1ccccc1-c1nc(SC)n[nH]1 63.7%, S=c1[nH]nc(-c2ccco2)n1/N=C/c1ccc(Br)s1 58.4%, CCOc1ccc(C(c2c(C)[nH][nH]c2=O)c2c(C)[nH][nH]c2=O)cc1OCC 58.2%, O=C(C(=O)N1CCc2ccccc2C1)c1c[nH]c2ccccc12 61%, NS(=O)(=O)c1ccc(NC(=S)NC(=O)c2cccc(Br)c2)cc1 57.3%, CCN(c1ccccc1)S(=O)(=O)c1ccc2[nH]c(=O)[nH]c2c1 64.9%
